Rab9 promoter act = activates the Rab9 promoter; Huh7 Rab9 promoter-luciferase reporter, luminescence, 24 h; Potency, µM (doses to about 9.22 µM), for inactives: top-dose activation, negative = inhibition, usual class: activators; actives 2.8% (n = 320,000); AID 485297; also: % of control where 0% means no effect; nearly all actives have a fitted effect of over 60% in size
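Stable Rab9-luc Huh7, 1500 cells/well, 2 h settle; cmpd in DMSO, 24 h, 37 °C/5% CO2; luciferase reagent 10 min RT; luminescence.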
SMN2 splice enh = enhancers of SMN2 splice variant expression. HEK293 SMN2-luciferase splicing reporter, luminescence, 30-36 h. Potency, µM (top dose mostly 46.1 µM), for the others: at the top dose activity change, positive = activation, actives largely listed as activators. actives 2.8% (n = 210,000). AID 1458; also: % of control where 0% means no effect; nearly all actives have a fitted effect of over 55% in size
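qHTS luciferase splicing reporter: luminescence rises when SMN2 exon 7 is included in transfected HEK293 cells. Compound exposure lasted 30-36 h at 37C, with 4.5 mM final sodium butyrate as control, followed by a ONE-Glo read.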
NPC1 promoter act = activators of NPC1 promoter; Huh7 NPC1 promoter luciferase reporter, 24 h; Potency, µM (series often up to 9.22 µM), for the others: at the highest dose activation, most hits filed as activators; actives 2.4% (n = 320,000); AID 485313; also: % of control where 0% means no effect; nearly all actives have a fitted effect of over 60% in size
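Luminescence read-out of NPC1 promoter-driven luciferase in stably transfected Huh7 cells; compounds delivered in DMSO and left 24 h at 37C, 5% CO2, qHTS titration format.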
Luc counter = counter-screen: inhibitors of Kinase-Glo firefly luciferase; Q27757; Kinase-Glo luciferase, ATP luminescence, 8 min; Potency, µM (series often up to 38.3 µM), for inactives: at the top dose activity change, negative = inhibition, usual class: inhibitors; actives 0.28% (n = 200,000); AID 1379; also: % is scaled to controls: 0 for no effect and ±100 for the full control effect; nearly all actives have a fitted effect of over 60% in size
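Luminescence was the read-out, taken after 8-minute incubation at ambient temperature. Luciferase turned over luciferin with 10 uM ATP in imidazole pH 7.2 buffer containing KCl, MgCl2, Tween 20 and BSA.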
ELG1 genotox = induces genotoxicity in HEK293T cells with luciferase-tagged ELG1; HEK293T ELG1-luciferase reporter, luminescence, 16 h; Potency, µM (series often up to 46 µM), without a hit: at the top dose activity change, positive = activation, actives largely listed as activators; actives 1.3% (n = 330,000); AID 504466; also: % of control where 0% means no effect; nearly all actives have a fitted effect of over 60% in size
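Genotoxic stress is detected as increased luminescence from luciferase-tagged ELG1 in HEK293T cells, measured with ONE-Glo after a 16 hr treatment at 37 °C.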
FLuc counter = firefly luciferase modulation, counter-screen for miR-21 project; P08659; purified FLuc, Km substrates, luminescence inhibition; Potency, µM (titrated, usually from 57.5 µM), inactives show top-dose activity change, negative = inhibition, hits mostly inhibitors; actives 6.9% (n = 360,000); AID 588342;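 also: plate controls were vehicle for no effect and reference inhibitor for full effect; nearly all actives have a fitted effect of over 55% in size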
Target sequence (P08659 whole entry, looked up): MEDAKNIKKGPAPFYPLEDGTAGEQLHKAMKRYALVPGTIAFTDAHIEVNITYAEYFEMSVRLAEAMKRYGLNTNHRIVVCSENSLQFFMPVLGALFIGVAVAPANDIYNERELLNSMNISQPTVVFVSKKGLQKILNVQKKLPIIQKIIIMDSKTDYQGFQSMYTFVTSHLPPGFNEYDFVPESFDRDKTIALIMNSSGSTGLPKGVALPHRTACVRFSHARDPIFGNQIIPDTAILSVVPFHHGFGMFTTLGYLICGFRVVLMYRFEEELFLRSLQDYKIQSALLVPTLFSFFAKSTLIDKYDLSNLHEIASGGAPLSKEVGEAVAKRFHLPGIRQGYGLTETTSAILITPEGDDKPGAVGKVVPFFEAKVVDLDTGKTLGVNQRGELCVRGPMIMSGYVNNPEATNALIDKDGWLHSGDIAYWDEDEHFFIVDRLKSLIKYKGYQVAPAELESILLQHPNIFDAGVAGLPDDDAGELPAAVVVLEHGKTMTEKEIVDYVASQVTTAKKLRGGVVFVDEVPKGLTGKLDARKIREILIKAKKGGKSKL
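Purified P. pyralis luciferase, 10 nM final, with Km-level 10 uM D-luciferin and 10 uM ATP in 50 mM Tris acetate pH 7.5, 10 mM Mg acetate, 0.01% Tween-20, 0.05% BSA; 6-point qHTS titration about 60 µM downward; luminescence read.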
* = called active by the depositor; ? = inconclusive; . = no result shown; [ ] = dose if it differs, or a comment. Rows were chosen to be rich in hits. Some 7.4% of all compounds tested hit in one or more screens of this group. Calls follow the shape of the dose curve; as a rule, active = well fitted curve in the direction sought with a large enough effect; inconclusive = small, poorly fitted or top-dose-only effect, or another doubt; inactive = no such curve, though single readings can be large; an effect the other way counts as inactive or inconclusive. Potency is read from the fitted curve at half-maximal effect.

SMILES | Rab9 promoter act | SMN2 splice enh | NPC1 promoter act | Luc counter | ELG1 genotox | FLuc counter
COc1ccc(NC(=O)C2Cc3ccccc3O/C2=N\O)cc1 (stereo not drawn) | 18.0% | . | 28.6% | . | ? | ?
Cc1ccc(NC(=S)N(CCN(C)C)Cc2cccs2)cc1 | -1.6% | -19.7% | -8.0% | -3.5% | -4.2% | -0.3%
COC(=O)c1cc2c(s1)CS(=O)C2 (stereo not drawn) | 3.98µM* | ? | 2.51µM* | 0.1% | ? | 13.5µM*
COc1cc(OC)c(NC(=O)C(NS(=O)(=O)c2cccc3nsnc23)c2ccccc2)cc1Cl (stereo not drawn) | . | 0.8% | . | . | . | -14.1%
O=C1C=C(c2ccc3ncccc3c2)C[C@@H](c2ccc3c(c2)OCO3)C1 | -26.8% | . | -30.0% | . | -0.1% | 0.5%
COc1ccc(NC(=O)CN2C(=O)CCn3nc(-c4cccn4C)cc32)cc1 | . | . | . | . | . | -7.6%
O=C(c1cc(-c2ccncc2)nc2ccccc12)N1CCN(c2ccccc2O)CC1 | -0.3% | . | -5.3% | . | -17.0% | ?
Cc1cc2cc(CNC(=O)Nc3cccc(Cl)c3)ccc2n1C | -0.5% | -25.2% | 0.6% | -7.0% | 23.1µM* | -3.8%
O=C(CSc1nnnn1-c1ccccc1)N1CCCc2ccccc21 | 6.8% | -12.4% | 1.9% | -2.6% | 0.1% | -6.9%
Cc1onc(-c2ccccc2)c1C(=O)Nc1nc(-c2ccccc2)cs1 | ? | ? | 12.4% | -5.4% | ? | 19µM*
COc1ccc(-c2cc(C(=O)Nc3ccc(O)cc3)c3ccccc3n2)cc1OC | 28.7% | . | 10.9% | . | -0.4% | 5.36µM*
Cc1cc(C)nc(N/N=C/c2cc(Br)ccc2O)n1 | -6.6% | . | -6.1% | . | ? | 8.49µM*
O=C(Cc1ccc(F)cc1)NC1CC(=O)N(c2ccccc2)C1 (stereo not drawn) | . | . | . | . | . | -3.5%
CC(C)=Cc1oc2ccc([N+](=O)[O-])cc2c1N1CC(C)OC(C)C1 (stereo not drawn) | -1.6% | -6.0% | -0.1% | -0.3% | -0.1% | -4.7%
Cc1ccc(N=C/C(C(=O)C(F)(F)F)=C(\O)c2ccco2)cc1Cl | 0.4% | . | 2.0% | . | ? | 9.53µM*
CNC(=O)c1ccc(-c2ccc(F)cc2)s1 | ? | ? | ? | -8.9% | 18.4µM* | 9.53µM*
COc1cccc(-c2noc(-c3ccc(Cl)nc3)n2)c1 | ? | ? | 3.55µM* | -12.8% | ? | ?
COc1ccc(-c2cn3c(C)c(C(=O)Nc4ccncc4)sc3n2)cc1 | -1.2% | -23.5% | -4.1% | -1.1% | 1.8% | ?
Cc1ccc(C(=O)NC(=S)Nc2cccc(-c3nc4ccccc4s3)c2)cc1 | 8.9% | 6.4% | 15.0% | -1.3% | ? | 12µM*
COc1cc(-c2nc3cnccn3c2Nc2ccc(C(C)C)cc2)ccc1O | -1.6% | -9.4% | -1.7% | 19.7% | 14.5% | -0.7%
COc1ccc(NCC(=O)N/N=C/c2cc([N+](=O)[O-])ccc2N2CCCC2)cc1 | -12.6% | -7.0% | -2.1% | -0.2% | -11.1% | -14.0%
O=c1oc2ccccc2cc1-c1csc(Cc2nc(-c3ccc(Cl)cc3)cs2)n1 | -30.8% | -76.0% | -21.7% | 0.9% | 8.6% | 5.7%
Cc1cccc(N2N=C(C(=O)N3Cc4ccccc4CC3C(N)=O)CCC2=O)c1 (stereo not drawn) | . | . | . | . | 2.8% | .
CCOC(=O)N1CCN(C(=O)CN(c2cccc(Cl)c2)S(=O)(=O)c2ccccc2)CC1 | . | 3.6% | . | . | . | -4.2%
c1ccc(-c2csc(Nc3nc(N4CCOCC4)nc(N4CCOCC4)n3)n2)cc1 | -9.0% | -13.8% | -5.0% | -2.7% | 0.9% | 3.3%
COc1ccc2c(CC(=O)N3CCc4ccccc43)coc2c1 | 3.16µM* | 15.8µM* | 2µM* | -16.9% | ? | 3.38µM*
